The entries come from a sample that favours hits as a whole.
KDM5B inhibitor = blocks human KDM5B histone demethylase activity. Q9UGL1. KDM5B demethylase, FDH-coupled NADH fluorescence (FDH is formaldehyde dehydrogenase). Potency, µM (series often up to 57.7 µM), hits mostly inhibitors. 2.6% of 220,000 active; active = well fitted inhibition curve with a large enough effect; also: nearly all actives have a fitted effect of over 70% in size
Target sequence (Q9UGL1 whole entry, looked up): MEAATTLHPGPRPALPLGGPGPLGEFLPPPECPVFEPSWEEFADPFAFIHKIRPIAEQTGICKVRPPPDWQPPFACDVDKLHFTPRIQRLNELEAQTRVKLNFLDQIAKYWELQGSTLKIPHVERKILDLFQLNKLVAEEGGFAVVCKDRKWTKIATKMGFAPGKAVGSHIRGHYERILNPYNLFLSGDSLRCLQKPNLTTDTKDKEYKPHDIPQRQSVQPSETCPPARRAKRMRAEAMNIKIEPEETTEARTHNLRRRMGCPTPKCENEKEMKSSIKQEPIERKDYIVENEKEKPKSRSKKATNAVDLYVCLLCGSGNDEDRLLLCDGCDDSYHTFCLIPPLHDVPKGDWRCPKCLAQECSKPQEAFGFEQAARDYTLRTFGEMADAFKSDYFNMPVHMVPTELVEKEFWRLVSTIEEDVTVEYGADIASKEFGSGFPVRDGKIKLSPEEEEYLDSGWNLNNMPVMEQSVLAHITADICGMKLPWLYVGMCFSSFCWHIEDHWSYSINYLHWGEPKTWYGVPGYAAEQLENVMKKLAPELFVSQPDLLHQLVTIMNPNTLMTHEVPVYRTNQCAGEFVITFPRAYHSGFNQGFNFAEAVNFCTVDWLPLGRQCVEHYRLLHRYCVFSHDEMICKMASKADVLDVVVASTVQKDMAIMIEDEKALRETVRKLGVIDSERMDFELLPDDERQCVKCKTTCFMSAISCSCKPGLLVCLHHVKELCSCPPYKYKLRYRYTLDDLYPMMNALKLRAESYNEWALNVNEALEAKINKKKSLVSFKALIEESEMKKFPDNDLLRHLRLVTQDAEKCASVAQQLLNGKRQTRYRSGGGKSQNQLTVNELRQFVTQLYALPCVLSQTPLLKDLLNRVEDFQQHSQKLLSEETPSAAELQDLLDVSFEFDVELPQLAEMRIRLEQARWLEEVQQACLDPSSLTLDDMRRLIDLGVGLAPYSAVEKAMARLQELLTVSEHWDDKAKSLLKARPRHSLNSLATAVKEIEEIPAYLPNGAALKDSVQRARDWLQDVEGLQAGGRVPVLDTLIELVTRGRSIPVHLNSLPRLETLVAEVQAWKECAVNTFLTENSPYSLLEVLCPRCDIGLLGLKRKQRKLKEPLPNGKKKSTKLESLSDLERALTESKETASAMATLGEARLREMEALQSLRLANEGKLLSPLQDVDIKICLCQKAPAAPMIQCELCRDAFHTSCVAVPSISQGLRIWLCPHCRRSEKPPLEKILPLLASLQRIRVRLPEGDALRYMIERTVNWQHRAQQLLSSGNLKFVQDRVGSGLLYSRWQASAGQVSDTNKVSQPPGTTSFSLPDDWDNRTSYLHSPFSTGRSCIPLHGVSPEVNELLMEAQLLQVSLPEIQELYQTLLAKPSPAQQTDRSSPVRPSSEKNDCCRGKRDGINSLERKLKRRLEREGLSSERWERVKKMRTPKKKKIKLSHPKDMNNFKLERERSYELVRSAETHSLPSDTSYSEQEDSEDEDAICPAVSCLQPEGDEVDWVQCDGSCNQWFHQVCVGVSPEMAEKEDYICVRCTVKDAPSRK
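Here, H3K4me3 peptide (12.5 µM in substrate mix) is demethylated by KDM5BΔAP, 200 nM final, after 10 min compound exposure. Formaldehyde product is coupled through FDH (0.25 U/mL in mix) to NADH fluorescence; 30-min ΔRFU feeds dose-response curves.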
Numbers stand for hits; n = inactive; ! = not confirmed by another sample.

SMILES	KDM5B inhibitor
Cc1nn(C)c(C)c1-c1ccnc(NCC2CC(=O)N(C3CCCC3)C2)n1 (centres undefined)	25µM
CCCC(=O)N1CCCN(C(C)C(=O)Nc2ccccc2Cl)CC1 (centres undefined)	n
CC[C@H]1CN(C(=O)C2CC2)CC[C@H]1CC(=O)O	n
CCCNC(=O)[C@@H]1Cc2cn(Cc3cccnc3)c3cccc(c23)[C@H](CC(C)C)N1	n
COc1ccc(C(=O)C(C)Oc2ccc(C#N)cc2OC)cc1 (centres undefined)	n
Cc1cnc(C(=O)NCc2cccs2)cn1	n
COc1cccc(C2Cn3nnc(-c4nc(-c5cccc(C)c5)no4)c3CO2)c1 (centres undefined)	n
Cc1nc(-c2ccccc2OC2CN(C(=O)c3ccoc3)C2)no1	n
CC(C)C(=O)Nc1ccc(OCC(F)(F)F)c(C#N)c1	n
C[S+](=O)([O-])N1CC2(Cc3ccccc31)CN(C(=O)c1ccccc1F)C2	n
COc1ccc(NC(=O)c2ccc(NC(=O)c3ccc4ccccc4n3)cc2)cc1	n
Cn1nccc1-c1ncc2c(n1)OCCN(Cc1ccc(F)cc1F)C2=O	n
COC(=O)CCn1c(SC(C)C(=O)c2ccc(Br)cc2)nc2ccccc2c1=O (centres undefined)	n
CCC(C)(NCc1ccccc1)c1nnnn1-c1ccccc1C (centres undefined)	n
COc1cccc(CNc2ncncc2-c2nc(-c3ccccc3)no2)c1	n
Cc1ccsc1C(=O)/C(C#N)=C\c1ccc(C(=O)O)cc1	n
CCc1ccc(C(=O)c2sc(Nc3cccc(Cl)c3)nc2N)cc1	n
O=C(COC(=O)C(Cc1ccccc1)N1C(=O)C2C3C=CC(C4CC34)C2C1=O)c1ccc(Oc2c(Cl)cccc2[N+](=O)[O-])cc1 (centres undefined)	n
Cc1ccc2nc(CO[C@H]3CN(Cc4cnn(C)c4)C[C@H]3F)[nH]c2c1	n
COc1ccc(/C=N/OCC(=O)Nc2cccc(C(F)(F)F)c2)cc1	n
CSCC(=O)N[C@H]1CCN2C(=O)c3cc(/C=C/c4ccccc4)ccc3NC(=O)[C@H]12	16µM
NC(=O)C1CCN(CC(=O)Nc2cccc(Cl)c2)CC1	n
COCC(=O)NC1CCN(c2ccccc2S(=O)(=O)C(F)(F)F)CC1	n
CN(C)CCNC(=O)c1cc(-c2ccccc2F)cc2c1OCCN2Cc1cccnc1	35.5µM
O=C(COc1ccccc1Cl)c1ccccc1	n
SMILES	KDM5B inhibitor
CN1[C@@H](CCC(=O)N2CCN(c3ccccn3)CC2)CNC(=O)[C@@H]2[C@H]1CCN2Cc1cccs1	28µM
COc1cccc(CN2CCC(C)CC2)c1OC	n
CC(C)CNc1ccc2c(n1)C(C)(C(=O)NC(C)C)CN(Cc1ccccc1)C2 (centres undefined)	n
CCCN(C)c1ccc(/C=N/NC(=S)Nc2cccc(SC)c2)cc1	n
Clc1ccc(C2Cn3nnc(-c4nc(-c5ccccc5Br)no4)c3CO2)cc1 (centres undefined)	n
CCc1ccccc1-n1nc(-c2c(C)nc3scc(CC(=O)NCCC(C)C)n3c2=O)cc1C	25µM
CC(C)(Oc1nn(CCOc2ccccc2)c2ccccc12)C(=O)NCc1ccncc1	n
COc1ccc(-c2cc(N3CCCC(NC(=O)c4ccc(N(C)C)cc4)C3)n[nH]2)cc1 (centres undefined)	25µM
COCCn1c(C(=O)NCc2ccccc2)nc2ccccc2c1=O	n
CN(C)C[C@@H]1CN(c2ccncn2)C[C@H]1NC(=O)c1ccc2ccccc2n1	n
O=C(CCn1c(=O)oc2cc(S(=O)(=O)N3CCCC3)ccc21)Nc1ccc(F)c(F)c1	n
O=C(c1nc2c(o1)CCN(Cc1cccc(F)c1)CC2)N1CCOCC1	n
COc1nccnc1NC1CCN(S(=O)(=O)c2ccccc2)CC1	25.1µM
CCc1ccc(C(=O)NCCOC)cc1	n
Cc1ccc(Nc2nc(NC3CCCC3)nc3c2cnn3-c2ccccc2)cc1	n
Cn1cnc2c1c(=O)n(CCCSCc1ccccc1Cl)c(=O)n2C	n
COc1ccc(NC(=O)c2ccc3c(c2)OCCN(CCC(F)(F)F)C3)cn1	n
COc1ccc2[nH]c3c(c2c1)CCNC31CCN(C(=O)c2ccncc2)CC1	n
O=C1NCCN2CC3(CCN(C(=O)c4ccco4)CC3)CC12 (centres undefined)	28µM
O=C(NC1CC1)C1CC(=O)N(c2n[nH]c3cccc(F)c23)C1 (centres undefined)	n
CN(C)C[C@@H]1CN(c2ccncn2)C[C@H]1NC(=O)Cn1c(=O)oc2ccccc21	n
COc1ncc(-c2ccnc(-c3nnc(C)n3CCc3ccccc3)c2)cn1	n
c1ccc(-c2cc3c(ccn3Cc3ccncc3)c(N3CCOCC3)n2)cc1	7.9µM
COc1ccc(CCNC(=O)c2cc(-c3ccccc3O)n[nH]2)cc1OC	n
CN(c1ccccc1)c1ccc2c(n1)CN(Cc1ccc(F)cc1)C(=O)CO2	31.6µM
CCCOc1ccc(-c2nonc2NC(=O)c2cc(OC)c(OC)c(OC)c2)cc1OCCC	n
COCC1CCN(c2ccc(-c3nc(-c4ccccc4C)no3)cn2)C1 (centres undefined)	32µM
